Assay results reported in PubChem BioAssay.

The compounds below were run against Focal adhesion kinase 1 (Homo sapiens) (UniProt Q05397) (assay: small-molecule microarray binders of FAK, primary screen, biochemical, 635/667 nm fluorescence, BSA, DTT (AID 1130;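 note: composite of spot emission at 667 nm and signal to noise over triplicate slides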)). Conditions: PTK2 binding, 635 nm fluorescence, higher = more signal.
Sequence of Focal adhesion kinase 1 (Homo sapiens) (Q05397 whole entry, looked up): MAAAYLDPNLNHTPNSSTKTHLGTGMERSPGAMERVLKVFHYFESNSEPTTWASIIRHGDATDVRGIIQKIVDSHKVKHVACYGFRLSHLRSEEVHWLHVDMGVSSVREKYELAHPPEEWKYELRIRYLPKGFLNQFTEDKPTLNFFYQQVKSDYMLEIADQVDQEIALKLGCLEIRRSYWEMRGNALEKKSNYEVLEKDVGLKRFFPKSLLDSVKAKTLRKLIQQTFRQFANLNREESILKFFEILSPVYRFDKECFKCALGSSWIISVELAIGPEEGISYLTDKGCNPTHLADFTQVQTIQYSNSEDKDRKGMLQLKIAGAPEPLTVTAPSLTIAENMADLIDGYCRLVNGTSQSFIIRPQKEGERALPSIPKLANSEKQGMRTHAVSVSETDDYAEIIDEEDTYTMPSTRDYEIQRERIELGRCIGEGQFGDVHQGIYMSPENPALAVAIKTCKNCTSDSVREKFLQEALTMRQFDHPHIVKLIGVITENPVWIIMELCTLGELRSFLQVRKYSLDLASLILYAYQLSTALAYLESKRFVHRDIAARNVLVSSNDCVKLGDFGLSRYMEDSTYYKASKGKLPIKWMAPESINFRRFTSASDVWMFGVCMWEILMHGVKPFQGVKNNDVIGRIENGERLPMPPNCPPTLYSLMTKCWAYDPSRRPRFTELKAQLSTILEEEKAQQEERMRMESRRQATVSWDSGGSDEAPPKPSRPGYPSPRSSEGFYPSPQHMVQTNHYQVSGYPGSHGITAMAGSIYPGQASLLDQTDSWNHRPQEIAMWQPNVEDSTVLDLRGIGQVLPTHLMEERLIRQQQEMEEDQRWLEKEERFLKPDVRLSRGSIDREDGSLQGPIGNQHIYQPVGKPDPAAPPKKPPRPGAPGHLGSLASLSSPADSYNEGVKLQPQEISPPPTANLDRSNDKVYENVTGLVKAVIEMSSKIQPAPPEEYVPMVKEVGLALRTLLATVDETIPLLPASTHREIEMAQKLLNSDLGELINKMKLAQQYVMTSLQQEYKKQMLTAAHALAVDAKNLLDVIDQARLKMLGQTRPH

Structure (SMILES)	composite z-score
O=C1C[C@H](c2ccccc2)[C@H](c2ccc(Br)cc2)O1	0.718
CO[C@H]1COC(=O)CC=C[C@@H](C)COC(=O)[C@H]2CCCN2C(=O)CC=C[C@H]1C	-0.0701
O=C(NN=C1C[C@@H](O)[C@@H](O)[C@@H]2[C@@H]3C(=O)N(Cc4ccccc4)C(=O)[C@@H]3CC[C@H]12)OCc1ccccc1	0.0773

The compounds below were run on Fibrinogen (Alexa647-labelled) (assay: fibrinogen binders on compound microarrays, profiling panel, artefact control for SMM control-protein annotation, biochemical, small-molecule microarray, 635/667 nm fluorescence (AID 1131;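 note: z-score merges 667 nm fluorescence with per-spot signal-to-noise over triplicate slides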)). Conditions: fibrinogen-A647 binding fluorescence, higher = more signal.

Structure (SMILES)	composite z-score
CON=C(C)CCN1CCCCc2nc(C)c(C)cc21	0.582
CCOC(=O)[C@H](Cc1ccccc1)NC(=O)CCC1CC(OC(=O)NCc2cccc3ccccc23)CC2(CCCC(COC(=O)NCC3CCCCC3)O2)O1 (some centres undefined)	0.923
CO[C@H]1COC(=O)CCC[C@H](C)[C@@H](OC)COC(=O)CC=C[C@@H]1C	-0.0891
C[C@H]1C=CCC(=O)OC[C@H](C)C(=O)N2CCC[C@H]2C(=O)OC1	-1.09
CC(=O)OC[C@H]1O[C@H](CCON=C(C)C)C=C[C@@H]1OC(C)=O	0.0586
CC(C)[C@@H](OCc1ccccc1)[C@H](C)C=NO[C@@H](C)c1cn([C@H](CO)Cc2ccccc2)nn1	-0.157
O=C1C2=CC[C@H]3C(=O)N(C4CCCCC4)C(=O)[C@H]3[C@H]2[C@H](O)[C@@H]2O[C@H]12	0.0555
CC(C)(C)N1C(=O)[C@H]2[C@H]3[C@H](O)[C@H](O)CC(=NNC(=O)OCc4ccccc4)[C@H]3CC[C@H]2C1=O	1.03
CC(C)(C)N1C(=O)[C@H]2[C@H]3[C@H](O)[C@H](O)CC(=NNC(=O)OCc4ccccc4)[C@@H]3CC[C@H]2C1=O	0.459
O=C1C2=CC[C@H]3C(=O)N(C[C@@H]4CCCO4)C(=O)[C@H]3[C@H]2[C@H](O)[C@@H]2O[C@H]12	-0.0182
CO[C@@H]1C=CCC(=O)N[C@@H](C)C(=O)OC[C@@H](NS(=O)(=O)c2ccc(C)cc2)[C@H](C)C=CCC(=O)OC[C@H]1C	-0.14
C[C@@H]1CC[C@@H](C(=O)O)N[C@H]1c1cccc(N2CCOCC2)c1	0.301
CO[C@@H]1COC(=O)[C@@H]2CCCN2C(=O)[C@@H](C)COC(=O)CCC[C@H]1C	0.482
O=C1[C@H]2[C@H]3[C@H](O)[C@H](O)CC(=NOC[C@@H](O)COCc4ccco4)[C@@H]3CC[C@H]2C(=O)N1C1CCCCC1	-0.811
CC(CCC(=O)OC[C@H]1O[C@H](C#Cc2ccccc2)C=C[C@@H]1Oc1ccc(C)cc1)=NO[C@H](C)c1cn([C@@H]2COC[C@H]2O)nn1	0.666
C[C@H]1CC[C@H]2C(=O)N[C@H](Cc3ccccc3)C(=O)N2[C@@H]1c1ccccc1	-0.0797
CC(=O)OC[C@H]1O[C@H](CC=NO[C@H](C)c2cn([C@@H]3COC[C@H]3O)nn2)C=C[C@@H]1OC(C)=O	0.897
O=C1CCCC=C1C(O)COCc1ccccc1 (centres undefined)	0.772

Structure (SMILES)	composite z-score
COc1ccc(COC(=O)NN=C2C[C@@H](O)[C@@H](O)[C@@H]3[C@@H]4C(=O)N(C5CCCCC5)C(=O)[C@@H]4CC[C@@H]23)cc1	0.0695
COC(=O)CC=C[C@@H](C)[C@@H](C=NOC[C@@H](O)COCc1ccco1)OC	-1.2
O=C1[C@H]2[C@H]3[C@H](O)[C@H](O)CC(=NO[C@@H]4O[C@H](CO)[C@@H](O)[C@H](O)[C@H]4O)[C@@H]3CC[C@H]2C(=O)N1C[C@@H]1CCCO1	0.907
O=C1[C@H]2[C@H]3[C@H](O)[C@H](O)CC(=NOC[C@@H](O)COCc4ccco4)[C@@H]3CC[C@H]2C(=O)N1Cc1ccccc1	-0.956
CCOC(=O)[C@H](Cc1ccccc1)NC(=O)CCC1CC(OC(=O)NCCc2ccc(F)cc2)CC2(CCCC(COC(=O)NCc3cccc(C(F)(F)F)c3)O2)O1 (some centres undefined)	0.943
O=C1C=C[C@@H](O)[C@@H]2[C@@H]3C(=O)N(C4CCCCC4)C(=O)[C@@H]3CC[C@@H]12	0.831
CCN1C(=O)[C@H]2[C@@H]3C(=CC[C@H]2C1=O)C(=O)[C@H]1O[C@H]1[C@H]3O	0.185
CCOC(=O)[C@H](Cc1ccccc1)NC(=O)CCC1CC(OC(=O)NCc2ccc3c(c2)OCO3)CC2(CCCC(COC(=O)NCCOc3ccccc3)O2)O1 (some centres undefined)	0.96
CCN1C(=O)[C@H]2[C@H]3[C@H](O)[C@H](O)CC(=NO[C@H](C)c4cn([C@H](CO)Cc5ccccc5)nn4)[C@@H]3CC[C@H]2C1=O	0.932
COC(OC)[C@@H](C)[C@H](OC)[C@@H](C)[C@H](OC)c1ccccc1	-0.353
CO[C@@H]1COC(=O)[C@H](CCSC)NC(=O)CC=C[C@@H](C)COC(=O)[C@@H]2CCCN2C(=O)CC=C[C@H]1C	-1.13
CC(C)=NO[C@H](C)c1cn([C@@H]2COC[C@H]2O)nn1	0.187
CC(C)=NOC(C)CN1CCCc2nc(C)c(C)cc21 (centres undefined)	0.484
CC#CCOCCC=C1c2ccccc2[C@@H](OC)[C@@H]1C	0.329
O=C1[C@H]2[C@H]3[C@H](O)[C@H](O)CC(=NO[C@@H]4O[C@H](CO)[C@@H](O)[C@H](O)[C@H]4O)[C@H]3CC[C@H]2C(=O)N1C[C@@H]1CCCO1	0.333
O=C1C[C@H](c2ccccc2)[C@H](c2ccc(Br)cc2)O1	-0.233
CO[C@H]1COC(=O)CC=C[C@@H](C)COC(=O)[C@H]2CCCN2C(=O)CC=C[C@H]1C	-1.05
O=C(NN=C1C[C@@H](O)[C@@H](O)[C@@H]2[C@@H]3C(=O)N(Cc4ccccc4)C(=O)[C@@H]3CC[C@H]12)OCc1ccccc1	-0.265
